Results as given in PubChem BioAssay (NCI).
The panel holds about 79,000 compounds, 15% with a hit somewhere; the sample as a whole holds those more often. A number with no mark means an inactive call. Activity calls are given as the source filed them. No stated cut-off is given here; in the data, active means growth inhibition above about 70%; inactive means the rest.

Legend:
[1] = NCI Yeast Anticancer Drug Screen. Data for the wt1 strain (AID 149);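 further: 0% = growth of vehicle-treated wt1 cultures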; details: S. cerevisiae wt1 strain (SPY 50644) growth inhibition, active compounds read high
Procedure, shortened: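 Yeast wt1 strain exposed to compounds; growth inhibition measured relative to vehicle-treated controls.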

[2] = NCI Yeast Anticancer Drug Screen. Data for the rad50EPP+ strain (AID 151);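 further: 0% = growth of vehicle-treated control cultures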; details: S. cerevisiae rad50 mutant strain, active compounds read high
Procedure, shortened: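 Compounds were applied to the rad50EPP+ yeast strain, which bears a defined DNA repair alteration, and growth inhibition was determined relative to vehicle-treated cultures.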

[3] = NCI Yeast Anticancer Drug Screen. Data for the mgt1 strain (AID 153); details: S. cerevisiae mgt1 mutant growth inhibition, active compounds read high
Procedure, shortened: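 Strain: mgt1 yeast, one of a set carrying defined DNA damage repair or cell cycle control alterations. Compound-treated growth compared with vehicle.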

[4] = NCI Yeast Anticancer Drug Screen. Data for the rad50 strain (AID 155);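 further: 0% = growth of vehicle-only cultures of the same strain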; details: S. cerevisiae rad50 strain growth inhibition, active compounds read high
Procedure, shortened: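 Yeast carrying a defined DNA repair defect were exposed to test compounds, and growth was compared with vehicle-treated controls to give percent inhibition.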

[5] = NCI Yeast Anticancer Drug Screen. Data for the mec2-1 strain (AID 157); details: S. cerevisiae mec2-1 strain, active compounds read high
Procedure, shortened: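 Strain: mec2-1 (DNA repair/cell cycle alteration). Compound exposure, then growth measured; inhibition expressed relative to vehicle.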

[6] = NCI Yeast Anticancer Drug Screen. Data for the rad14 strain (AID 159);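 further: 0% = growth of vehicle-treated control cultures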; details: S. cerevisiae rad14 strain growth inhibition, active compounds read high
Procedure, shortened: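 Yeast cells carrying a defined DNA-repair defect were exposed to compounds, and growth inhibition was calculated relative to vehicle-treated control cultures.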

[7] = NCI Yeast Anticancer Drug Screen. Data for the sgs1 mgt1 strain (AID 161);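 further: 0% = growth of cultures given vehicle only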; details: S. cerevisiae sgs1 mgt1 strain, active compounds read high
Procedure, shortened: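 Test agents were incubated with a DNA-repair-mutant yeast strain. Growth was then read and compared against vehicle-treated controls.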

[8] = NCI Yeast Anticancer Drug Screen. Data for the CLN2oe strain (AID 163);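 further: 0% = growth of vehicle-only control cultures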; details: S. cerevisiae CLN2oe strain, active compounds read high
Procedure, shortened: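 Growth of a genetically modified yeast strain is measured after compound exposure and compared with cultures given vehicle alone.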

[9] = NCI Yeast Anticancer Drug Screen. Data for the cln2 rad14 strain (AID 165);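 further: 0% = growth equal to vehicle treated cultures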; details: S. cerevisiae cln2 rad14 strain, active compounds read high
Procedure, shortened: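 Compounds are applied to the cln2 rad14 yeast strain, and growth is then compared with that of vehicle-treated cultures to give inhibition.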

[10] = NCI Yeast Anticancer Drug Screen. Data for the bub3 strain (AID 167); details: S. cerevisiae bub3 mutant strain, active compounds read high
Procedure, shortened: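 Compounds were applied to a genetically altered yeast strain carrying a cell-cycle control defect. Growth inhibition was scored against vehicle-treated controls.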

[11] = NCI Yeast Anticancer Drug Screen. Data for the wt2 strain (AID 169);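 further: 0% = growth of vehicle-treated yeast cultures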; details: S. cerevisiae wt2 strain growth inhibition, active compounds read high
Procedure, shortened: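 This strain belongs to a panel of yeast strains with defined genetic alterations in DNA damage repair or cell cycle control. Compounds are applied, and growth inhibition is measured against vehicle-treated cultures.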

[12] = NCI Yeast Anticancer Drug Screen. Data for the mlh1 strain (AID 171);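 further: 0% = growth of vehicle-treated control cultures of the same strain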; details: S. cerevisiae mlh1 strain growth inhibition, active compounds read high
Procedure, shortened: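 Growth of the mutant yeast strain after compound exposure, expressed as inhibition relative to vehicle-only controls.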

[13] = NCI Yeast Anticancer Drug Screen. Data for the sgs1 strain (AID 173);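 further: 0% = growth of vehicle-only control cultures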; details: S. cerevisiae sgs1 mutant, active compounds read high
Procedure, shortened: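 Growth of a yeast strain bearing a defined genetic alteration is measured after compound treatment. Inhibition is expressed relative to vehicle-only controls.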

[14] = NCI Yeast Anticancer Drug Screen. Data for the mlh1 rad18 strain (AID 175); details: S. cerevisiae mlh1 rad18 strain growth inhibition, active compounds read high
Procedure, shortened: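 Read-out is yeast growth inhibition, calculated against vehicle-only controls. The compound was applied to a strain engineered with DNA damage repair alterations.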

[15] = NCI Yeast Anticancer Drug Screen. Data for the rad18 strain (AID 177); details: S. cerevisiae rad18 mutant growth inhibition, active compounds read high
Procedure, shortened: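 Growth of the mutant yeast strain after compound exposure, normalised to vehicle-only cultures.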

[16] = at 5.0 µM (retest, dose inferred, filed as 0.5)
[17] = at 50.0 µM (retest, dose inferred, filed as 5.0)

## CCCC#CCOC(=O)c1cc([N+](=O)[O-])cc([N+](=O)[O-])c1
[1]; at 1.2 µM
  growth inhibition: -4%
[1]; at 3.7 µM
  growth inhibition: 22%
[1]; at 11.0 µM
  growth inhibition: 99% (active)
[1]; at 33.0 µM
  growth inhibition: 99% (active)
[1]; at 100.0 µM
  growth inhibition: 99% (active)
[2]; at 1.2 µM
  growth inhibition: 22%
[2]; at 3.7 µM
  growth inhibition: 92% (active)
[2]; at 11.0 µM
  growth inhibition: 99% (active)
[2]; at 33.0 µM
  growth inhibition: 99% (active)
[2]; at 100.0 µM
  growth inhibition: 99% (active)
[3]; at 1.2 µM
  growth inhibition: -5%
[3]; at 3.7 µM
  growth inhibition: 86% (active)
[3]; at 11.0 µM
  growth inhibition: 99% (active)
[3]; at 33.0 µM
  growth inhibition: 99% (active)
[3]; at 100.0 µM
  growth inhibition: 99% (active)
[4]; at 1.2 µM
  growth inhibition: 2%
[4]; at 3.7 µM
  growth inhibition: 67%
[4]; [16]
  growth inhibition: 88% (active)
[4]; at 11.0 µM
  growth inhibition: 98% (active)
[4]; at 33.0 µM
  growth inhibition: 98% (active)
[4]; [17]
  growth inhibition: 99% (active)
[4]; at 50.0 µM
  growth inhibition: 99.5% (active)
[4]; at 100.0 µM
  growth inhibition: 99% (active)
[5]; at 1.2 µM
  growth inhibition: -2%
[5]; at 3.7 µM
  growth inhibition: 33%
[5]; [16]
  growth inhibition: 99% (active)
[5]; at 11.0 µM
  growth inhibition: 99% (active)
[5]; at 33.0 µM
  growth inhibition: 99% (active)
[5]; [17]
  growth inhibition: 100% (active)
[5]; at 50.0 µM
  growth inhibition: 99.7% (active)
[5]; at 100.0 µM
  growth inhibition: 99% (active)
[6]; at 1.2 µM
  growth inhibition: 0%
[6]; at 3.7 µM
  growth inhibition: 28%
[6]; at 11.0 µM
  growth inhibition: 98% (active)
[6]; at 33.0 µM
  growth inhibition: 99% (active)
[6]; at 100.0 µM
  growth inhibition: 99% (active)
[7]; [16]
  growth inhibition: 97% (active)
[7]; [17]
  growth inhibition: 100% (active)
[7]; at 50.0 µM
  growth inhibition: 99.7% (active)
[8]; at 1.2 µM
  growth inhibition: -2%
[8]; at 3.7 µM
  growth inhibition: 11%
[8]; at 11.0 µM
  growth inhibition: 99% (active)
[8]; at 33.0 µM
  growth inhibition: 99% (active)
[8]; at 100.0 µM
  growth inhibition: 99% (active)
[9]; [16]
  growth inhibition: 23%
[9]; [17]
  growth inhibition: 99% (active)
[9]; at 50.0 µM
  growth inhibition: 99.5% (active)
[10]; at 1.2 µM
  growth inhibition: -9%
[10]; at 3.7 µM
  growth inhibition: 4%
[10]; [16]
  growth inhibition: 86% (active)
[10]; at 11.0 µM
  growth inhibition: 98% (active)
[10]; at 33.0 µM
  growth inhibition: 98% (active)
[10]; [17]
  growth inhibition: 99% (active)
[10]; at 50.0 µM
  growth inhibition: 99.8% (active)
[10]; at 100.0 µM
  growth inhibition: 99% (active)
[11]; at 1.2 µM
  growth inhibition: -5%
[11]; at 3.7 µM
  growth inhibition: 95% (active)
[11]; at 11.0 µM
  growth inhibition: 97% (active)
[11]; at 33.0 µM
  growth inhibition: 99% (active)
[11]; at 100.0 µM
  growth inhibition: 99% (active)
[12]; at 1.2 µM
  growth inhibition: 1%
[12]; at 3.7 µM
  growth inhibition: 30%
[12]; at 11.0 µM
  growth inhibition: 99% (active)
[12]; at 33.0 µM
  growth inhibition: 99% (active)
[12]; at 100.0 µM
  growth inhibition: 99% (active)
[13]; at 1.2 µM
  growth inhibition: 4%
[13]; at 3.7 µM
  growth inhibition: 97% (active)
[13]; at 11.0 µM
  growth inhibition: 99% (active)
[13]; at 33.0 µM
  growth inhibition: 99% (active)
[13]; at 100.0 µM
  growth inhibition: 99% (active)
[14]; [16]
  growth inhibition: 97% (active)
[14]; [17]
  growth inhibition: 100% (active)
[14]; at 50.0 µM
  growth inhibition: 99.5% (active)
[15]; at 1.2 µM
  growth inhibition: 4%
[15]; at 3.7 µM
  growth inhibition: 81% (active)
[15]; at 11.0 µM
  growth inhibition: 99% (active)
[15]; at 33.0 µM
  growth inhibition: 99% (active)
[15]; at 100.0 µM
  growth inhibition: 99% (active)

## COc1ccc2c(Cc3c4ccccc4cc4ccccc34)cncc2c1O
[1]; at 1.2 µM
  growth inhibition: 2%
[1]; at 3.7 µM
  growth inhibition: 4%
[1]; at 11.0 µM
  growth inhibition: 12%
[1]; at 33.0 µM
  growth inhibition: 56%
[1]; at 100.0 µM
  growth inhibition: 93% (active)
[2]; at 1.2 µM
  growth inhibition: 4%
[2]; at 3.7 µM
  growth inhibition: 18%
[2]; at 11.0 µM
  growth inhibition: 41%
[2]; at 33.0 µM
  growth inhibition: 68%
[2]; at 100.0 µM
  growth inhibition: 80% (active)
[3]; at 1.2 µM
  growth inhibition: 3%
[3]; at 3.7 µM
  growth inhibition: 6%
[3]; at 11.0 µM
  growth inhibition: 11%
[3]; at 33.0 µM
  growth inhibition: 42%
[3]; at 100.0 µM
  growth inhibition: 93% (active)
[4]; at 1.2 µM
  growth inhibition: 4%
[4]; at 3.7 µM
  growth inhibition: 6%
[4]; [16]
  growth inhibition: 51%
[4]; at 11.0 µM
  growth inhibition: 26%
[4]; at 33.0 µM
  growth inhibition: 68%
[4]; [17]
  growth inhibition: 98% (active)
[4]; at 50.0 µM
  growth inhibition: 93.9% (active)
[4]; at 100.0 µM
  growth inhibition: 90% (active)
[5]; at 1.2 µM
  growth inhibition: 4%
[5]; at 3.7 µM
  growth inhibition: 7%
[5]; [16]
  growth inhibition: 19%
[5]; at 11.0 µM
  growth inhibition: 12%
[5]; at 33.0 µM
  growth inhibition: 33%
[5]; [17]
  growth inhibition: 97% (active)
[5]; at 50.0 µM
  growth inhibition: 91.5% (active)
[5]; at 100.0 µM
  growth inhibition: 86% (active)
[6]; at 1.2 µM
  growth inhibition: 6%
[6]; at 3.7 µM
  growth inhibition: 7%
[6]; at 11.0 µM
  growth inhibition: 27%
[6]; at 33.0 µM
  growth inhibition: 95% (active)
[6]; at 100.0 µM
  growth inhibition: 93% (active)
[7]; [16]
  growth inhibition: 30%
[7]; [17]
  growth inhibition: 95% (active)
[7]; at 50.0 µM
  growth inhibition: 92.8% (active)
[8]; at 1.2 µM
  growth inhibition: 5%
[8]; at 3.7 µM
  growth inhibition: 7%
[8]; at 11.0 µM
  growth inhibition: 9%
[8]; at 33.0 µM
  growth inhibition: 18%
[8]; at 100.0 µM
  growth inhibition: 68%
[9]; [16]
  growth inhibition: -2%
[9]; [17]
  growth inhibition: 96% (active)
[9]; at 50.0 µM
  growth inhibition: 80.2% (active)
[10]; at 1.2 µM
  growth inhibition: 5%
[10]; at 3.7 µM
  growth inhibition: 8%
[10]; [16]
  growth inhibition: 8%
[10]; at 11.0 µM
  growth inhibition: 19%
[10]; at 33.0 µM
  growth inhibition: 45%
[10]; [17]
  growth inhibition: 97% (active)
[10]; at 50.0 µM
  growth inhibition: 87.7% (active)
[10]; at 100.0 µM
  growth inhibition: 85% (active)
[11]; at 1.2 µM
  growth inhibition: 1%
[11]; at 3.7 µM
  growth inhibition: 4%
[11]; at 11.0 µM
  growth inhibition: 18%
[11]; at 33.0 µM
  growth inhibition: 91% (active)
[11]; at 100.0 µM
  growth inhibition: 93% (active)
[12]; at 1.2 µM
  growth inhibition: 4%
[12]; at 3.7 µM
  growth inhibition: 7%
[12]; at 11.0 µM
  growth inhibition: 15%
[12]; at 33.0 µM
  growth inhibition: 60%
[12]; at 100.0 µM
  growth inhibition: 91% (active)
[13]; at 1.2 µM
  growth inhibition: 2%
[13]; at 3.7 µM
  growth inhibition: 8%
[13]; at 11.0 µM
  growth inhibition: 36%
[13]; at 33.0 µM
  growth inhibition: 89% (active)
[13]; at 100.0 µM
  growth inhibition: 91% (active)
[14]; [16]
  growth inhibition: 80% (active)
[14]; [17]
  growth inhibition: 97% (active)
[14]; at 50.0 µM
  growth inhibition: 95.6% (active)
[15]; at 1.2 µM
  growth inhibition: 9%
[15]; at 3.7 µM
  growth inhibition: 4%
[15]; at 11.0 µM
  growth inhibition: 25%
[15]; at 33.0 µM
  growth inhibition: 86% (active)
[15]; at 100.0 µM
  growth inhibition: 88% (active)
